Reference: PubChem BioAssay (EPA / NIEHS)
Several values for one entry are separate records, joined by “and”; a condition that tells them apart may be missing. Equal values may be shown once. More than one record can exist for a structure, and the calls need not agree. Activity calls are given as the source filed them. The calls were made as follows: active = hit-call score of the fitted dose curve at least 0.9, where 1 is the maximum; inactive = score below 0.9.

Key:
[1] = ATG_PPRE_CIS: Attagene CIS-FACTORIAL HepG2 Assay for human Peroxisome Proliferator-activated Response Element (PPRE) (AID 2282958); details: HepG2 PPRE cis-element reporter, Attagene transcription factor profiling; actives raise or lower the signal
Outline: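 Endogenous PPRE-driven transcription is measured in HepG2 cells carrying transfected multi-reporter constructs. Reporter transcripts are quantified by RT-PCR, HpaI digestion and capillary electrophoresis 24 h after dosing. DMSO baseline, bidirectional fit.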

[2] = ATG_RORE_CIS: Attagene CIS-FACTORIAL HepG2 Assay for human RAR-related Orphan Receptor Element (RORE) (AID 2282959); details: HepG2 Attagene cis-factorial RORE reporter, mRNA; actives raise or lower the signal
Outline: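 RORE reporter transcripts reflecting endogenous factor activity were read after 24 h compound exposure of transfected HepG2 cells, using reverse transcription, PCR, fluorescent labelling and capillary electrophoresis sizing. Gain or loss fitted against DMSO.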

[3] = ATG_Sox_CIS: Attagene CIS-FACTORIAL HepG2 Assay for human SRY-box transcription factor (SOX) (AID 2282960); details: HepG2 Attagene cis-factorial SOX reporter, mRNA; actives raise or lower the signal
Outline: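 Reporter transcripts, measured by RT-PCR and capillary electrophoresis of labelled fragments, report endogenous SOX transcription factor activity. Transiently transfected human HepG2 cells receive chemical for 24 h; changes in either direction are fitted relative to DMSO.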

[4] = target: Transcription factor Sp1 (Homo sapiens) (UniProt P08047); test: ATG_Sp1_CIS: Attagene CIS-FACTORIAL HepG2 Assay for human Specificity Protein 1 (Sp1) (AID 2282961); details: HepG2 Sp1 cis-reporter transcription, actives raise or lower the signal
Outline: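 Read-out is reporter transcript level, measured by RT-PCR and fluorescent capillary electrophoresis after 24 h chemical treatment. System: transiently transfected HepG2 cells reporting endogenous transcription factor activity; gain or loss fitted against DMSO baseline.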

[5] = ATG_SREBP_CIS: Attagene CIS-FACTORIAL HepG2 Assay for human Sterol Regulatory Element Binding (SREBP) (AID 2282962); details: HepG2 Attagene cis-factorial SREBP reporter, mRNA; actives raise or lower the signal
Outline: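 Endogenous SREBP activity read as cis-element-driven reporter transcript in transiently transfected HepG2, 24 h post-dosing; quantified via RT-PCR plus capillary electrophoresis of fluorescent fragments. Gain or loss of signal fitted relative to DMSO baseline.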

[6] = target: Signal transducer and activator of transcription 3 (Homo sapiens) (UniProt P40763); test: ATG_STAT3_CIS: Attagene CIS-FACTORIAL HepG2 Assay for human Signal Transducer and Activator of Transcription 3 (STAT3) (AID 2282963); details: HepG2, Attagene cis-factorial STAT3 reporter transcription; actives raise or lower the signal
Outline: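 Cis-factorial format: endogenous transcription factors in HepG2 drive transfected reporter units. After 24 h treatment, reporter RNA was reverse-transcribed, amplified, FAM-labelled and HpaI-digested before CE analysis; activity scored in both directions against DMSO.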

[7] = ATG_TA_CIS: Attagene CIS-FACTORIAL HepG2 Assay for human TA Basal Promoter (AID 2282964); details: HepG2 Attagene CIS-factorial TA basal promoter reporter; actives raise or lower the signal
Outline: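 Fluorescence from labelled RT-PCR reporter fragments, separated by capillary electrophoresis, gives the signal. Cells: HepG2 transiently carrying multiple reporter units, 24 h chemical dosing. Gain or loss relative to DMSO.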

[8] = ATG_TCF_b_cat_CIS: Attagene CIS-FACTORIAL HepG2 Assay for human T-Cell-Factor with beta-catenin (TCF/b-cat) (AID 2282965); details: HepG2 TCF/beta-catenin cis-reporter transcription, actives raise or lower the signal
Outline: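 Endogenous transcription factor activity is captured through cis-promoter reporter constructs transiently introduced into human HepG2 liver cells. Induced reporter mRNA is measured after 24 h and fitted bidirectionally relative to DMSO.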

[9] = ATG_TAL_CIS: Attagene CIS-FACTORIAL HepG2 Assay for human TAL Basal Promoter (AID 2282966); details: HepG2 Attagene cis-factorial TAL promoter reporter; actives raise or lower the signal;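 also: background control endpoint measuring basal TAL promoter reporter mRNA not a specific factor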
Outline: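 Background-control endpoint: basal TAL promoter reporter transcripts in transiently transfected HepG2, measured 24 h after dosing. Read-out by RT-PCR with fluorescent primer extension and capillary electrophoresis; gain or loss of signal fitted relative to DMSO.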

[10] = ATG_TGFb_CIS: Attagene CIS-FACTORIAL HepG2 Assay for human Transforming Growth Factor (TGF) (AID 2282967); details: HepG2 Attagene CIS TGFb reporter, mRNA transcription; actives raise or lower the signal
Outline: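 Bidirectional fitting relative to DMSO gave the endpoint. Underlying data: reporter mRNA from HepG2 cells carrying transiently transfected cis-regulated reporter constructs, harvested 24 h after dosing and analyzed by RT-PCR and capillary electrophoresis.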

Measured: AC50

Chain of Transcription factor Sp1 (Homo sapiens) (P08047 whole entry, looked up): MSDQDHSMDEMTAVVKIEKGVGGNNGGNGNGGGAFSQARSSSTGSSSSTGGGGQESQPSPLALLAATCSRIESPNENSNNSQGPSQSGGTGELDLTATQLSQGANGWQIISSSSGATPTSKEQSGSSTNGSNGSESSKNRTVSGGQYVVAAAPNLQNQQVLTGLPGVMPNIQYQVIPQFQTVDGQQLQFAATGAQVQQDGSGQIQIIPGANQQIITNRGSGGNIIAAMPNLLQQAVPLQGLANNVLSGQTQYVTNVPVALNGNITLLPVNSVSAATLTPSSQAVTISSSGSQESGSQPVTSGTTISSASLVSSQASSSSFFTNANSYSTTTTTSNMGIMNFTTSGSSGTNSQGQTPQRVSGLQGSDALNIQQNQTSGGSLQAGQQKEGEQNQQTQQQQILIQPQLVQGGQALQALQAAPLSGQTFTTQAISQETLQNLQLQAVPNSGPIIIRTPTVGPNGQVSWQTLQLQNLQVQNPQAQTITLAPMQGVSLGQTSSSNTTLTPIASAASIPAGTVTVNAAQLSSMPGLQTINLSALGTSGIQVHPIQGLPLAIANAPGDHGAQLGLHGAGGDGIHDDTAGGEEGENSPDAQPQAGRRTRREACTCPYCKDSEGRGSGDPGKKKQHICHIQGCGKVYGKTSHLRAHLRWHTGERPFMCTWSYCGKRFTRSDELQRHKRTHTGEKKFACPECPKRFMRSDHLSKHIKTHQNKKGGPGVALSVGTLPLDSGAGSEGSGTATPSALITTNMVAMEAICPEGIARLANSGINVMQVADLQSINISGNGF
Chain of Signal transducer and activator of transcription 3 (Homo sapiens) (P40763 whole entry, looked up): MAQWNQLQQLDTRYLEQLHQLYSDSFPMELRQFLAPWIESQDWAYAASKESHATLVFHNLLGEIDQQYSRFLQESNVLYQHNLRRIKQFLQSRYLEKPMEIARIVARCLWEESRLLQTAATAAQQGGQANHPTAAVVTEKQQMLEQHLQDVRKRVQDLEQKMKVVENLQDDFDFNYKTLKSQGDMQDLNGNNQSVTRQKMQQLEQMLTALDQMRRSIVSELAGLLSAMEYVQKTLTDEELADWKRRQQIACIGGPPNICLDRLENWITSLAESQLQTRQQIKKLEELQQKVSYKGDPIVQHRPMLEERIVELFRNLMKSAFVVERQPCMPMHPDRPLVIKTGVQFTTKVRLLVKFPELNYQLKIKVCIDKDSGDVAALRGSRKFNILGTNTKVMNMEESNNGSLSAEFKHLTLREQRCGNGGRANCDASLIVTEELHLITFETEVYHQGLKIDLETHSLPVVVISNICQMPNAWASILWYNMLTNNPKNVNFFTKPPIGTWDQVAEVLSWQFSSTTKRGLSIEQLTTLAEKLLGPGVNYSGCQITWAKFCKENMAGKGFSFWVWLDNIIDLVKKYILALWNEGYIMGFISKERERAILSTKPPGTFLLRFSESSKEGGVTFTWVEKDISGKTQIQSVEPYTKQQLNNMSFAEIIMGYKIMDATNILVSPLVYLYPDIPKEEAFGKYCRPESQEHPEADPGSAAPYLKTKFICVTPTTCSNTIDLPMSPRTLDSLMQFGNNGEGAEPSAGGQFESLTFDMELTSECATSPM

CCC(C)c1ccccc1O (stereo not drawn)
inactive: [1] | [2] | [3] | [4] | [5] | [6] | [7] | [8] | [9] | [10]
active: [8] 164 µM

CCOC=C(C(=O)OCC)C(=O)OCC
inactive: all assays above

CCCCN(C)C
inactive: all assays above

C=CC(=O)OCCC(F)(F)C(F)(F)C(F)(F)C(F)(F)C(F)(F)C(F)(F)F
inactive: all assays above

O=C(OC(=O)C(F)(F)C(F)(F)F)C(F)(F)C(F)(F)F
inactive: all assays above

CC(C)(C)c1ccc(O)c(O)c1
inactive: [1] | [2] | [3] | [4] | [6] | [7] | [8] | [9] | [10]
active: [2] 45.8 µM and 27.9 µM and 54.2 µM | [10] 100 µM and 46.6 µM and 42.3 µM

CC(=O)Nc1ccc(S(N)(=O)=O)cc1
inactive: all assays above

CCOC(=O)CN[C@@H](C(=O)N1CC[C@H]1C(=O)NCc1ccc(/C(N)=N/O)cc1)C1CCCCC1
inactive: all assays above

Brc1cc(Br)c(Oc2c(Br)cc(Br)c(Br)c2Br)cc1Br
inactive: all assays above

C[C@]12CC[C@@H]3c4ccc(O)cc4CC[C@H]3[C@@H]1C[C@@H](O)[C@@H]2O
inactive: all assays above

O=C(CC(=O)C(F)(F)C(F)(F)C(F)(F)F)c1cccs1
active: [1] 8.07 µM and 26.2 µM | [2] 15.6 µM | [4] 39.6 µM | [5] 16.2 µM and 80.3 µM | [9] 81 µM and 34.2 µM
inactive: [2] | [3] | [4] | [6] | [7] | [8] | [10]

OCC(F)(F)C(F)(F)C(F)(F)C(F)(F)C(F)(F)C(F)(F)C(F)(F)C(F)(F)C(F)(F)C(F)(F)C(F)(F)F
inactive: all assays above

C[C@]12CC[C@@H]3c4ccc(O)cc4CC[C@H]3[C@@H]1CC[C@@H]2OC(=O)CCC1CCCC1
active: [1] 100 µM | [3] 163 µM
inactive: all other assays above

C=C(c1ccc(C(=O)O)cc1)c1cc2c(cc1C)C(C)(C)CCC2(C)C
inactive: [2] | [3] | [4] | [5] | [6] | [10]
active: [1] 9.14 nM and 19.3 nM | [2] 2.2 µM | [4] 32.9 µM | [7] 11.1 µM and 29.8 µM

CC(C)c1c(C(=O)Nc2ccccc2)c(-c2ccccc2)c(-c2ccc(F)cc2)n1CC[C@@H](O)C[C@@H](O)CC(=O)O
inactive: [1] | [2] | [3] | [4] | [5] | [6] | [8] | [10]
active: [5] 0.156 µM | [7] 66.4 µM and 45 µM | [8] 144 µM | [9] 41.9 µM and 20.2 µM

CCCCCCCCCCCC(=O)O
inactive: [1] | [2] | [3] | [4] | [6] | [7] | [9] | [10]
active: [4] 36.7 µM | [5] 52.7 µM and 60 µM

CC(C)(C)c1ccc(CCC=O)cc1
active: [8] 162 µM
inactive: all other assays above

c1cc2cccc3c4cccc5cccc(c(c1)c23)c54
inactive: all assays above

CCCCCCCCCCCC[N+](C)(C)Cc1ccccc1
active: [4] 6.43 µM | [7] 17.7 µM
inactive: [1] | [2] | [3] | [4] | [5] | [6] | [7] | [9] | [10]

CC1CNCC(C)O1 (stereo not drawn)
inactive: all assays above

Cc1cc(C(C)(C)C)c(O)c(C(C)(C)C)c1
active: [1] 11.9 µM | [4] 52.3 µM and 97 µM
inactive: [1] | [3] | [6] | [7] | [8] | [9] | [10]

C=CC(=O)OCCN(CC)CC
active: [5] 61.8 µM
inactive: all other assays above

O=C(O)C(F)(F)OC(F)(F)C(F)(F)OC(F)(F)C(F)(F)OC(F)(F)C(F)(F)C(F)(F)C(F)(F)F
active: [1] 13.1 µM and 22.1 µM | [2] 45.4 µM and 21.6 µM | [3] 37.3 µM | [4] 31.8 µM | [8] 25.9 µM and 24.4 µM
inactive: [3] | [4] | [6] | [7] | [9] | [10]

COc1ccccc1NC(=O)c1cc2ccccc2cc1O
active: [3] 100 µM | [4] 27.7 µM | [5] 55.5 µM | [8] 123 µM
inactive: all other assays above

CC(C)(c1ccc(Oc2ccc(N)cc2)cc1)c1ccc(Oc2ccc(N)cc2)cc1
inactive: all assays above

CCCCCCCCCCCCCCCC(=O)OC
inactive: all assays above

NC(C(F)(F)F)C(F)(F)F
inactive: all assays above

CCN(CC)CC
inactive: [1] | [2] | [3] | [4] | [5] | [6] | [7] | [8] | [9] | [10]
active: [3] 18.3 µM

O=C1OC(=O)c2cc(-c3ccc4c(c3)C(=O)OC4=O)ccc21
inactive: all assays above

CC(=O)CC(C)C
inactive: all assays above

CCCCc1oc2ccccc2c1C(=O)c1cc(I)c(OCCN(CC)CC)c(I)c1
active: [3] 128 µM | [4] 130 µM | [5] 19.7 µM | [7] 19.8 µM | [9] 26.1 µM
inactive: all other assays above

C=COC(=O)C(C)(C)CCCCCC
inactive: all assays above

C=CC(=C)CC/C=C(\C)CCC=C(C)C
inactive: all assays above

O=S(=O)(O)c1ccccc1
active: [1] 57.9 µM
inactive: [1] | [2] | [3] | [4] | [5] | [6] | [7] | [8] | [10]

O=P(O)(O)CCC(F)(F)C(F)(F)C(F)(F)C(F)(F)C(F)(F)C(F)(F)C(F)(F)C(F)(F)F
inactive: all assays above

Cc1cncc(C)c1
inactive: all assays above

O=S(=O)(c1ccc(OCc2ccccc2)cc1)c1ccccc1O
active: [1] 0.156 µM | [4] 30.6 µM | [5] 22.7 µM | [8] 54.4 µM
inactive: all other assays above

FC(F)(F)N1C(F)(F)C(F)(F)OC(F)(F)C1(F)F
inactive: all assays above

NCCN
inactive: all assays above

O=CC(F)(F)C(F)(F)C(F)(F)F
inactive: all assays above

COc1cc(OC)nc(NC(=O)NS(=O)(=O)Nc2ccccc2C(=O)N(C)C)n1
inactive: all assays above

O=C(Nc1ccc(Cl)c(Cl)c1)c1cc(Cl)cc(Cl)c1O
active: [1] 0.648 µM | [2] 0.903 µM | [8] 33.4 µM
inactive: all other assays above

COc1cc([N+](=O)[O-])ccc1N
inactive: all assays above

CC[N+](CC)(CC)Cc1ccccc1
inactive: all assays above
